# BRCT inh red: disrupts BRCA1 BRCT binding to phosphoprotein, red fluorophore readout | P38398 | Potency, µM (doses to about 76.9 µM), most hits filed as inhibitors | 0.03% of 75,000 active | AID 892 | BRCT-phosphopeptide binding, red fluorescence polarization
#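 Rhodamine-labelled pBACH1 10-mer (100 nM) bound to BRCT domain (100 nM) at pH 7.3; compounds incubated 12 min room temperature, polarization read. Free peptide defines full inhibition; unlabelled decapeptide titrated as control.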
# TsaE inh: displaces an ADP probe from E. coli YjeE (TsaE); purified YjeE enzyme, qHTS inhibition assay; 0.05% of 71,000 active; Potency, µM; P0AF67
#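 Purified YjeE (10 uM) with BODIPY Texas Red-labeled ADP probe (2 uM); compounds pin-transferred, 15 min at room temperature. Binding inhibition read as decreased fluorescence polarization; ADP titration as control.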
# BRCT inh green: blocks human BRCA1 BRCT binding to phosphopeptide, green readout | P38398 | BRCA1 BRCT-phosphopeptide binding, green fluorescence polarization | Potency, µM (titrated, usually from 76.9 µM), most hits filed as inhibitors | 0.05% of 75,000 active | AID 875
#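 Compounds were incubated for 12 min at room temperature with a complex of 100 nM fluorescein-tagged pBACH1 decapeptide and 250 nM His-tagged BRCT protein. Buffer was phosphate pH 7.3 with EDTA, DTT and Tween 20. Disruption of binding lowers the polarization signal.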
# DNA Pol III inh: blocks replication by bacterial DNA polymerase III holoenzyme; reconstituted DNA polymerase III holoenzyme replication, biochemical; AID 603; Potency, µM (highest dose often 57.1 µM); 0.25% of 71,000 active
#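 Reconstituted *E. coli* holoenzyme (0.35 nM Pol III, 1 nM beta, 154 nM SSB, 2 nM primase) was preincubated with compound for 15 min at RT. Synthesis on 1.4 nM ssM13Gori ran 35 min, then was stopped with PicoGreen/EDTA and read as dsDNA fluorescence.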
# ALOX15 inhib: inhibitors of human 15-lipoxygenase (ALOX15); purified 15hLO-1, xylenol orange hydroperoxide absorbance; Potency, µM (titrated, usually from 57.1 µM), actives largely listed as inhibitors; 1.4% of 74,000 active; AID 887; also: nearly all actives have a fitted effect of over 55% in size
#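 Quantitative HTS in 25 mM Hepes pH 7.5 containing 0.01% Triton X-100: human 15hLO-1 at 40 nM, arachidonic acid at 50 uM, 6 min turnover. Product quantified via ferrous oxidation/xylenol orange, 573:405 nm absorbance ratio.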
# Tau fil binding: binders of human tau filaments; P10636; recombinant tau filaments, thioflavin S fluorescence, 15 h; filaments grown with octadecylsulfate alongside compound; Potency, µM (top dose mostly 57.1 µM); 2% of 71,000 active; AID 596;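 also: actives lower thioflavin S fluorescence by blocking filaments or displacing dye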
#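 His-tagged recombinant human tau (exons 2, 3, 10; 1 uM final) fibrillized with 30 uM sodium octadecylsulfate, 15 h at 37 C, in pH 7.4 HEPES buffer with 10 uM thioflavine S and 5 mM DTT. Reduced ThS fluorescence (450/510 nm) marks activity.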
# A number is an active result; n = inactive; u = inconclusive; x = no result given; ! = a repeat was not active; [ ] = dose if it differs, or a comment. The list is not random: actives were taken first. Their share in the collection is about 3.3%. Calls follow the shape of the dose curve; as a rule, active = well fitted curve in the direction sought with a large enough effect; inconclusive = small, poorly fitted or top-dose-only effect, or another doubt; inactive = no such curve, though single readings can be large; an effect the other way counts as inactive or inconclusive.
SMILES,BRCT inh red,TsaE inh,BRCT inh green,DNA Pol III inh,ALOX15 inhib,Tau fil binding
OCCN1CCN(C(c2cccs2)c2ccc3cccnc3c2O)CC1 (stereo unspecified),n,n,n,n,4µM,6.3µM
CNc1ccccc1C(C)(C)c1cc(-c2ccco2)n[nH]1,n,n,n,n,u,32µM
CN1C(=O)CSc2ccc(NC(=O)Nc3ccccn3)cc21,n,n,n,n,n,10µM
CC(C)(C)NCC(O)COc1ccccc1C(C)(C)C (stereo unspecified),n,n,n,n,n,n
CCN(CC)CC(=O)Nc1ccc2c(c1)Nc1ccccc1CC2,n,n,n,n,n,12.6µM
CC1CCN(CC[C@@H]2CCCN2S(=O)(=O)c2cccc(O)c2)CC1,n,n,n,n,n,n
C=CC(C)(O)CCCC(C)CCCC(C)CCCC(C)C (stereo unspecified),n,n,n,n,10µM,n
COC(=O)[C@@H]1C[C@H]1[C@@H](NC(=O)c1ccc(Br)cc1)c1ccccc1,n,n,n,n,n,n
O=C1c2cccc(O)c2C(=O)c2c(O)cccc21,n,n,n,n,u,n
N[C@H](Cc1ccc(O)c(I)c1)C(=O)O,x,n,x,n,x,n
NC(=O)c1cc(-c2ccccc2)sc1NC(=O)Cc1ccc(S(=O)(=O)N2CCOCC2)s1,n,n,n,n,n,7.9µM
CCN(CC)C(=O)CN(C#N)c1nc(OC)nc(N(C)C)n1,n,n,n,n,n,n
CCC(c1nnnn1Cc1ccco1)N(Cc1cc2cc(C)cc(C)c2[nH]c1=O)CC1CCCO1 (stereo unspecified),n,n,n,n,10µM,n
CSc1oc(-c2ccco2)nc1S(=O)(=O)c1ccc(Br)cc1,n,n,n,n,n,n
CCOC(=O)C(CCc1ccccc1)NC(C)C(=O)N1C(C(=O)O)CC2CCCC21 (stereo unspecified),n,x,n,x,3.2µM,x
COCC(=O)Nc1cccc(Br)c1,n,n,n,n,n,n
CN(C)C(=O)c1ccc(-c2nc(NCc3cccs3)c3ccccc3n2)cc1,n,n,n,n,n,n
COc1ccc2[nH]c(=O)c(CN(C3CCCCC3)C(c3nnnn3Cc3ccco3)C(C)C)cc2c1 (stereo unspecified),n,n,n,n,16µM,n
CCOc1ccc(C2c3c(oc4cc(C)c(C)cc4c3=O)C(=O)N2CCCN2CCOCC2)cc1 (stereo unspecified),n,n,n,n,n,15.8µM
CCOc1ccc(C2c3c(oc4ccccc4c3=O)C(=O)N2CCCN2CCOCC2)cc1 (stereo unspecified),n,n,n,n,n,n
Cc1cc2oc3c(c(=O)c2cc1C)C(c1ccc(C(C)C)cc1)N(CCCN1CCOCC1)C3=O (stereo unspecified),n,n,n,n,u,3.98µM
CC1=C(C(=O)OCC2CCCO2)C(c2ccccc2OC(C)C)C2=C(CC(c3ccco3)CC2=O)N1 (stereo unspecified),n,n,n,n,32µM,n
O=C(Nc1cccc(Br)c1)c1ccn[nH]1,n,n,n,n,10µM,n
CC(C)Sc1oc(-c2ccco2)nc1S(=O)(=O)c1ccc(F)cc1,n,n,n,n,25µM,n
CC(C)(C)c1cc(O)c(C(C)(C)C)cc1O,n,n,n,n,u,u
SMILES,BRCT inh red,TsaE inh,BRCT inh green,DNA Pol III inh,ALOX15 inhib,Tau fil binding
COc1ccc(C2Nc3ccccc3C(=O)N2Cc2ccco2)cc1COc1ccc(NC(C)=O)cc1 (stereo unspecified),n,n,n,n,16µM,n
CC(=O)Nc1cccc(NC(=O)c2c(-c3ccccc3Cl)noc2C)c1,n,n,n,n,n,n
CC1(c2ccc3noc(-c4ccc(Cl)cc4)c3c2)OCCO1,n,n,n,n,n,u
OCCN(CCO)c1nc(N2CCCCC2)c2nc(N(CCO)CCO)nc(N3CCCCC3)c2n1,n,n,40µM,n,n,n
COc1cccc(-c2cn3nc(C)c(C)nc3n2)c1,n,n,n,n,n,10µM
Nc1nc(Cl)cc(NCCO)n1,n[15.4 µM],n,n[15.4 µM],n[11.4 µM],n[11.4 µM],n[11.4 µM]
COc1cc2c(cc1O)CC[C@@H]1[C@@H]2CC[C@@]2(C)[C@H](O)CC[C@H]12,n,n,n,n,n,n
CCOC(=O)CCN1C(=O)[C@H]2[C@@H]3[C@H](O)C=CC(=O)[C@H]3CC[C@H]2C1=O,n[15.4 µM],x,n[15.4 µM],x,n[11.4 µM],x
COC(=O)c1ccc(C(NC(=O)OCc2ccccc2)/C(F)=C/[C@@H](C)C(=O)Nc2ccc(OC)cc2)cc1 (stereo partly specified),n,n,n,n,n,n
N=C(N)SCCc1ccc(OCc2ccc([N+](=O)[O-])cc2)cc1,n,n,n,n,u,31.6µM
Cc1ccc(NC(=O)Cn2cccc2)cc1C,n,n,n,n,n,n
O=[N+]([O-])c1ccc(Cl)cc1Cl,n,n,n,n,n,n
COC(=O)NC(CC(C)=O)c1cccc(C)c1 (stereo unspecified),n[15.4 µM],x,n[15.4 µM],x,n[11.4 µM],x
O=C(c1cccc(F)c1)N1CCN(C(=O)c2cc(-c3ccc(Cl)cc3Cl)on2)CC1,n,n,n,n,16µM,n
OCCCCNc1cccc2ccccc12,n,n,n,n,n,25.1µM
C=CC(C1=CC(=O)C(OC)=CC1=O)c1ccc(OC)cc1 (stereo unspecified),n,x,n,x,7.94µM,x
CCN1C(=O)[C@H]2[C@H]3[C@H](O)[C@H](O)C/C(=N/O[C@@H](C)c4cn([C@H]5COC[C@H]5O)nn4)[C@@H]3CC[C@@H]2C1=O,n[15.4 µM],x,n[15.4 µM],x,n[11.4 µM],x
CCOC(=O)CCCCCCCCCCCCC1C=CCC1 (stereo unspecified),n,x,n,x,13µM,x
NC[C@@H]1O[C@H](c2ccccc2)Cc2c1ccc(O)c2O,n,n,n,n,n,n
COc1ccc(NC(=O)c2oc3ccccc3c2NC(=O)C(C)(C)C)cc1,n,n,n,n,n,12.6µM
O=C(/C=C/c1ccc(O)c(O)c1)O[C@@H](C(=O)O)[C@@H](OC(=O)/C=C/c1ccc(O)c(O)c1)C(=O)O,n,n,n,n,u,n
Cc1ccc(O)c(-c2cc3ccccc3[nH]2)c1,n,n,n,n[11.4 µM],u,2.51µM
O=C(O)C[C@H](Cc1ccc2c(c1)OCO2)C(=O)O,n[15.4 µM],n,n[15.4 µM],n[11.4 µM],n[11.4 µM],n[11.4 µM]
CC(C)=CCCC(C)CCO (stereo unspecified),n,n,n,n,7.94µM,n
CC(=O)NCCNc1ncncc1-c1ccccc1C,n,n,n,n,16µM,n
COc1cccc(C(=O)N2CCN(C(=O)c3cccc(F)c3)CC2)c1,n,n,n,n,n,n
Cc1cc(C)c2c(N)c(C(=O)N3CCN(c4ncccn4)CC3)sc2n1,n,n,n,n,n,n
